Hit rate of the full screen: of about 320,000 compounds, about 1,300 (0.41%) were called active. Not shown: some 3% with an inconclusive outcome. No rule for the calls is given here. Only a sample is shown. Results with a measured potency or affinity are listed apart.

This assay is described as follows: growth inhibition of non-replicating M. tuberculosis (AID 488890).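 Also: plate controls were DMSO cells for no effect and high antibiotic wells for full effect.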 Particulars: Mycobacterium tuberculosis non-replicating, at 25 µM, stronger effect = higher value.
Broadly, the inhibition is the drop in the measured response relative to a control, in per cent. Take `Cn1c(=O)c(Oc2cc(Cl)cc(Cl)c2)nc2ccccc21`: the inhibition is 5.56%. `Cc1ccc(N)cc1NC(=O)CN1CCOCC1`: the inhibition stood at 6.66%. `CCOCCCNC(=O)C1CC(=O)N(C2CCCC2)C1` (centres undefined): the inhibition was -5.49%. For `CSc1ncccc1C(=O)OCC(=O)N1CCCC1`, the inhibition turned out to be 39.6%.

For `COc1cccc(C(=O)COC(=O)c2ccc(NC(C)=O)cc2)c1`, the inhibition amounted to 61.7%. Take `CCN(CC)S(=O)(=O)c1cc(C(=O)N=c2sccn2C)ccc1OC`: the inhibition came to 20.4%. Regarding `OCCN1CCN(Cc2cc(Cl)c3cccnc3c2O)CC1`, the inhibition was 66%. As for `CN1CCN(Cc2cc(Cl)c3cccnc3c2OC(=O)c2cccs2)CC1`, the inhibition turned out to be 51%. Turning to `O=C(Oc1c(Cl)cc(Cl)c2cccnc12)N1CCOCC1`, the inhibition was determined as 2.11%. `O=[N+]([O-])c1cc(CN2CCCC2)c2cccnc2c1O`: the inhibition was -4.52%.

Turning to `CCOC(=O)N1CCN(Cc2ccccc2Cl)CC1`, the inhibition turned out to be 10.7%.

As to `CCOC(=O)N1CCN(Cc2ccc(O)c3ncccc23)CC1`, the inhibition was found to be 56.8%. Turning to `COCCCNC(=O)c1ccc2c(c1)ncn2-c1ccc(C)cc1C`, the inhibition was 5.06%.

Turning to `Cc1ccc(NC(=O)CN2C(=O)NC3(CCCC3)C2=O)nc1`, the inhibition was -25.1%. Take `COc1ccccc1OCC(=O)/C=C1/N(C)c2ccccc2C1(C)C`: the inhibition turned out to be 17.5%. With `NS(=O)(=O)c1ccc(CCNC(=O)C2COc3ccccc3O2)cc1` (centres undefined), the inhibition turned out to be 7.64%.

As for `COc1ccc(CCN2C(=O)CC(N3CCN(S(=O)(=O)c4ccccc4)CC3)C2=O)cc1OC` (centres undefined), the inhibition amounted to 13.8%. For `CCC(C)[C@H](NC(=O)c1cc2cc(Cl)ccc2n1C)C(=O)N1CCC(C(=O)O)CC1` (some centres undefined), the inhibition amounted to 0.12%. In the case of `COc1cccc(CNC(=O)CN2CCC(c3nc4ccc(C)cc4[nH]3)CC2)c1`, the inhibition was found to be 6.15%. As to `FC(F)(F)c1cccc(CON=C2CCN(c3ncc(C(F)(F)F)cc3Cl)CC2)c1`, the inhibition is -8.15%.

As to `O=C(Nc1cc(Cl)ccc1Cl)c1ccc(OC(=O)c2ccco2)cc1`, the inhibition was determined as 49.5%. As to `O=C(Nc1cc(Cl)ccc1Cl)c1ccco1`, the inhibition is -1.55%. As for `CN(Cc1ccc2c(c1)OCCO2)C(=O)CSc1ncnc2sccc12`, the inhibition was 25.8%. To `CCCc1cc(=O)[nH]c(SCC(=O)c2cc(C)n(CC(F)(F)F)c2C)n1` belongs 6.27%; to `COc1cccc(-n2ccnc2SCC(=O)Nc2ccccc2)c1`, 2.78%. As for `CC(C)(C)c1ccc2c(c1)OC(C(=O)N/N=C/c1ccc([N+](=O)[O-])o1)CO2` (centres undefined), the inhibition was 77.1%.

For `O=C(N/N=C/c1c[nH]c2ccccc12)C1COc2ccccc2O1` (centres undefined), the inhibition was determined as 26.6%. For `Cn1cccc1/C=N\NC(=O)C1COc2ccc(C(C)(C)C)cc2O1` (centres undefined), the inhibition was determined as 78.1%.

Take `C/C(=N\NC(=O)C1COc2ccccc2O1)c1ccc(Cl)s1` (centres undefined): the inhibition amounted to 76%. To `O=C(N/N=C\c1ccc(-c2ccc([N+](=O)[O-])cc2)o1)C1COc2ccccc2O1` (centres undefined) belongs 42.2%; to `O=C(N/N=C\c1ccc(O)c([N+](=O)[O-])c1)C1COc2ccccc2O1` (centres undefined), 57%. As to `O=C(N/N=C/c1cccc([N+](=O)[O-])c1)C1COc2ccccc2O1` (centres undefined), the inhibition is 29.6%.

For the molecule `CC(C)(C)c1ccc2c(c1)OC(C(=O)N/N=C\c1ccncc1)CO2` (centres undefined), the inhibition came out at 10.4%.

For the molecule `CC(C)CNS(=O)(=O)c1ccccc1C(=O)N1CCCCC1`, the inhibition was 8.8%. With `C/C(=C\c1ccccc1)C(=O)N1CCN(c2cccc(C(F)(F)F)c2)CC1`, the inhibition turned out to be 22.2%. For the molecule `COc1ccc(N2CC(C)Cn3c2nc2c3c(=O)n(Cc3ccc(C)cc3)c(=O)n2C)c(OC)c1` (centres undefined), the inhibition was found to be 17.9%. `CCc1ccc(C(=O)NNC(=O)c2ccc3c(=O)n4c(nc3c2)CCC4)cc1`: the inhibition was -9.87%. As to `Cc1cc(OC(C)C(=O)Nc2ccccc2C(=O)N2CCCC2)ccc1Cl` (centres undefined), the inhibition stood at 4.49%. Regarding `O=C(/C=C/c1ccccc1)NCCc1ccccc1`, the inhibition was 1.5%.

Turning to `COc1ccc(N2CC(C(=O)OCC(=O)Nc3cccc(C)c3C)CC2=O)cc1` (centres undefined), the inhibition was -1.13%. The same measure for `Cn1c(N)c(C(=O)CNC2CCCCC2)c(=O)n(C)c1=O`: -15.1%; for `CCOC(=O)CNC(=O)CSc1nnc(C)c(=O)[nH]1`: -4.04%. For the molecule `Cc1cc(C)c(S(=O)(=O)c2ccccc2C)c(OCCN(C)C)n1`, the inhibition was determined as 6.46%.

As for `CN(C)c1ccc(/C=N/NC(=O)C2COc3ccccc3O2)o1` (centres undefined), the inhibition stood at 1.59%. To `O=C(N/N=C/c1ccco1)C1COc2ccccc2O1` (centres undefined) belongs 4.17%. Turning to `CCCN1CCN(c2ccc([N+](=O)[O-])cc2C#N)CC1`, the inhibition is 2.83%. For `CC1CC(=O)C(C2c3ccccc3CCN2C(=O)CCl)C(=O)C1` (centres undefined), the inhibition is 14.6%. On to `CN1CCCC(OC(=O)c2ccccc2Br)C1` (centres undefined), for which the inhibition was -1.81%. For the molecule `CCN1C(=O)CC(N2CCC(C(=O)N3CCCCCC3)CC2)C1=O` (centres undefined), the inhibition was 77%. As for `O=C1CC(N2CCN(c3ccccc3O)CC2)C(=O)N1Cc1ccccc1` (centres undefined), the inhibition stood at 72%.

`O=C(CC1C(=O)NCCN1Cc1cccc(Oc2ccccc2)c1)NCCc1ccncc1` (centres undefined): the inhibition turned out to be 12.8%. For the molecule `Cc1cccc(NC(=O)c2c(O)c3ccccc3n(C)c2=O)c1`, the inhibition was found to be 13.4%. Take `COc1ccc(C(=O)OCC(=O)NC(=O)NC(C)C)cc1OC`: the inhibition was -0.28%. To `CC(NC(=O)C1CCCO1)c1ccccc1` (centres undefined) belongs 17.7%; to `Cc1ccc(C(C)NC(=O)C2CCCO2)cc1C` (centres undefined), 16.5%.

As for `COc1cc2ccccc2cc1C(=O)N1CCCCC1`, the inhibition was found to be 12%. To `COC(=O)C1=C(C)N(Cc2ccccc2)C(=NCc2cc(OC)c(OC)c(OC)c2)N[C@H]1c1cccc(F)c1` belongs 65.1%; to `COC(=O)C1=C(C)N(Cc2ccccc2)C(=NCc2ccc(OC)cc2)N[C@H]1c1cccc(F)c1`, 79.1%. `C=CCn1c(O)c(/C=N/NC(=O)c2ccncc2)c(=O)[nH]c1=O`: the inhibition came to 58%. On to `COc1ccccc1C(=O)CC(=O)c1ccccc1`, for which the inhibition came to 52.4%. To `O=c1c2ccccc2nc2ccccn12` belongs -2.46%; to `Cc1nc2ccccc2c(=O)n1-c1cc([N+](=O)[O-])cc([N+](=O)[O-])c1`, 19.9%; to `Nc1c(-c2cccc([N+](=O)[O-])c2)nc2ccccn12`, 6.84%. In the case of `O=[N+]([O-])c1cnc2ccccc2c1`, the inhibition was -10.7%.

In the case of `CCCOc1ccc(-c2nc(C#N)c(N3CCN(C)CC3)o2)cc1`, the inhibition turned out to be 30.2%. Turning to `CCOc1ccc(CCNC(=O)COC(=O)CCC(=O)c2cccs2)cc1OCC`, the inhibition was 11.4%.

As to `Cc1ccc(/C(=N\S(=O)(=O)c2ccc(Br)cc2)Nc2ccccc2C)cc1`, the inhibition is -11%. Take `COc1ccc(NC(=O)CSCC(=O)NC2(C)CCS(=O)(=O)C2)cc1` (centres undefined): the inhibition is -8.31%. To `CCn1ccnc1[C@@H]1C[C@H]2CN(Cc3ccccc3OC)C(=O)[C@]23CCCN13` belongs 29.3%. For the molecule `CCN(Cc1ccncc1)C(=S)Nc1ccccc1`, the inhibition is -19.8%.

For `CCOC(=O)C(C)Oc1ccsc1C(=O)OC` (centres undefined), the inhibition came to 53.8%. To `COc1cc(C=O)c(Cl)cc1OCC(N)=O` belongs -0.64%; to `O=C(Nc1ccccc1N1CCCC1)c1cccnc1Cl`, 7.22%. As for `Cc1ccc(NC(=S)N2CCN(S(=O)(=O)c3ccccc3)CC2)cc1`, the inhibition was -12.6%.

For `O=C(COc1ccc(F)cc1)N1CCCc2ccccc21`, the inhibition was 74.6%. As for `Cc1ccc(OCC(=O)N2CCc3ccccc32)cc1`, the inhibition was found to be 43%.

`CC(=O)NC(Cc1c[nH]c2ccccc12)C(=O)OCC(=O)Nc1cc(C)on1` (centres undefined): the inhibition is -1.64%. Take `O=C(O)c1ccc(Sc2nnnn2-c2ccccc2)c([N+](=O)[O-])c1`: the inhibition came to 29.1%. With `Cn1nnnc1Sc1ccc(C(=O)O)cc1[N+](=O)[O-]`, the inhibition is -12.4%. For `O=C(c1cc2n(n1)C(C(F)(F)F)CC(c1ccco1)N2)N1CCN(c2ccccn2)CC1` (centres undefined), the inhibition was 8.02%. Turning to `CCN(Cc1ccccc1)c1ccc(/C=N/N2CCOCC2)cc1`, the inhibition came to 12.8%. To `NC(N)=N/N=C/c1ccccc1` belongs 13.1%.

Turning to `O=C1c2ccccc2NC(c2ccco2)N1NS(=O)(=O)c1ccccc1` (centres undefined), the inhibition turned out to be 1.96%.

Turning to `O=[N+]([O-])c1ccc(Oc2ccc(-c3nnco3)cc2)c(Cl)c1`, the inhibition is -9.83%. In the case of `O=C(CCc1nc(-c2ccccc2Cl)no1)NCc1ccco1`, the inhibition turned out to be 43.2%. As to `CCNCCNc1ccc([N+](=O)[O-])c2cccnc12`, the inhibition is 79.3%. For the molecule `O=[N+]([O-])c1ccc(NCCO)c2ncccc12`, the inhibition turned out to be 9.39%. On to `O=C(CCSc1nnc(-c2ccc(O)cc2)o1)N1CCOCC1`, for which the inhibition amounted to 70.5%. To `O=C(CCSc1nnc(-c2ccco2)o1)N1CCOCC1` belongs 75.9%; to `O=C(CCSc1ccccc1)N1CCOCC1`, 14.3%; to `O=C(CCSc1ccccc1)N1CCN(c2ccccc2)CC1`, 10.9%. In the case of `Cc1cc(OCC(=O)N[C@@H](Cc2c[nH]c3ccccc23)C(=O)O)c2c(C)c(C)c(=O)oc2c1`, the inhibition came to 5.84%.

For the molecule `O=C(CN1C(=O)C(=O)c2ccccc21)c1ccccc1`, the inhibition is 27%. Regarding `COc1ccc(-n2c(-c3ccccc3)cc3c2CCCC3=O)cc1`, the inhibition amounted to 17.2%. Turning to `CCCCCCNc1nc(OC)nc(N2CC3CC(C2)c2cccc(=O)n2C3)n1` (centres undefined), the inhibition amounted to 3.85%. As for `COc1ccc(O)cc1`, the inhibition is -8.51%.

With `COc1ccc(-c2ccc(OC)cc2)cc1`, the inhibition worked out at 10.9%. With `CCc1ccc(OCc2ccc(C(=O)OC)o2)cc1`, the inhibition amounted to 72.2%. As for `COC(=O)c1ccc(COc2ccc(/C=N/O)cc2)o1`, the inhibition came out at 29.5%. As for `COc1ccc(-n2cnc3cc(C(=O)N4CCOCC4)ccc32)cc1`, the inhibition was -8.02%. Consider `O=C(NC(Cc1ccccc1)C(=O)O)NC12CC3CC(CC(C3)C1)C2` (centres undefined), for which the inhibition was -6.43%. For `CCN(CC)CCn1c(=S)[nH]c2cc(C(=O)NCc3ccccc3Cl)ccc2c1=O`, the inhibition stood at 35%. In the case of `Cc1ccc(C2C(C#N)=C(N)Oc3n[nH]c(-c4cccnc4)c32)o1` (centres undefined), the inhibition is -0.74%.

Regarding `N#CC1=C(N)Oc2n[nH]c(-c3ccccc3)c2C1c1cccnc1` (centres undefined), the inhibition was 9.98%.

For the molecule `O=C(OCC(=O)c1cccc2ccccc12)c1ccc(CO)cc1`, the inhibition was found to be 60%.

As to `CCCN(CCC)c1nc2ccccc2n2c(C)nnc12`, the inhibition turned out to be 17.5%.

With `O=C(N/N=C\c1c(O)ccc2ccccc12)c1ccc(Cn2cccn2)o1`, the inhibition is -4.74%. In the case of `O=C(N/N=C\c1c(O)ccc2ccccc12)c1ccc(O)cc1`, the inhibition amounted to 27.8%.

Regarding `CSc1cccc(CN2CCC(Oc3ccc(C(=O)N4CCCCC4)cc3)CC2)c1`, the inhibition was 64.2%. For `CCOC(=O)c1c(NC(=O)CSc2nc3cc(Cl)ccc3s2)sc(C(C)=O)c1C`, the inhibition was determined as 2.44%.

Consider `Cc1ccc(/C=N/NC(=O)c2nnn(-c3nonc3N)c2CN(C)C)o1`, for which the inhibition was -3.62%. Consider `NC(=O)COc1c(-c2ccc(Br)o2)oc2ccccc2c1=O`, for which the inhibition was -1.98%. Regarding `O=C(Oc1c(-c2ccccc2)oc2ccccc2c1=O)c1ccccc1`, the inhibition was 26.1%. To `N#Cc1c(OCC(=O)c2ccccc2)nc2c(c1-c1ccco1)CCc1ccccc1-2` belongs -14.7%.

The values above are taken from PubChem BioAssay AID488890 (Southern Research Specialized Biocontainment Screening …, 2010).
